Where “and” joins values, the source holds several entries; their conditions need not be identical. Identical values can stand only once.
Experiments:
[1] = target: T1, Mitogen-activated protein kinase 12 (Homo sapiens) (UniProt P53778); conditions: at 1 µM;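 further: values are averaged p38gamma kinase inhibition readings, compounds tested at 1 µM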
T1 sequence (whole entry): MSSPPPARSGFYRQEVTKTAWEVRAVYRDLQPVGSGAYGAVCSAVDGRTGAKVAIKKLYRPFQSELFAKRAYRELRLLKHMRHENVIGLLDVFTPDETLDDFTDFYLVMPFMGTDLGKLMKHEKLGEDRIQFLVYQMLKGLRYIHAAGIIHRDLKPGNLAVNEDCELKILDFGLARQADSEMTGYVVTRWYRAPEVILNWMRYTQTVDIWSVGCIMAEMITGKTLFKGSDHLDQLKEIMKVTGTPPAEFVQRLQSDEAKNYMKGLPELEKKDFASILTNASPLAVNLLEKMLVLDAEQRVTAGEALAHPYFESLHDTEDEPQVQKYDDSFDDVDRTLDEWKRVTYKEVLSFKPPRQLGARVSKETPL

[2] = target: SRSF protein kinase 1 (Homo sapiens) (UniProt Q96SB4); conditions: at 0.1 µM
Chain of SRSF protein kinase 1 (Homo sapiens) (Q96SB4 whole entry, canonical isoform): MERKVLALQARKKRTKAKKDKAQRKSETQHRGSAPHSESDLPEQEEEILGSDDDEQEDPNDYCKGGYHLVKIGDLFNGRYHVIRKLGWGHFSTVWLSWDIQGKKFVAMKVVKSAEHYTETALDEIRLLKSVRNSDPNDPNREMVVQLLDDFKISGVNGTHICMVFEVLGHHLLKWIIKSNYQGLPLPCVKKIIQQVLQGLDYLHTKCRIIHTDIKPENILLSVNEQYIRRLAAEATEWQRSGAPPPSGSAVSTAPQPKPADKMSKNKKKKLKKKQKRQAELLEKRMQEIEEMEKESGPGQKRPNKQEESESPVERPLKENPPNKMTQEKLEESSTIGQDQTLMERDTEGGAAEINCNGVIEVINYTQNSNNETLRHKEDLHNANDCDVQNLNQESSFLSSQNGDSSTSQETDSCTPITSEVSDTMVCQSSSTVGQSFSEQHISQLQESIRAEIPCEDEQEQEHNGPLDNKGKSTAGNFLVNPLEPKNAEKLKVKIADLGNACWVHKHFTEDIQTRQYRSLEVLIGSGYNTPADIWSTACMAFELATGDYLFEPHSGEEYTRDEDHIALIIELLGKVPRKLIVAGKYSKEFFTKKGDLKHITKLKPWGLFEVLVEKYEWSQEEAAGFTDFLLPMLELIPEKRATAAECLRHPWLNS

[3] = target: SRSF protein kinase 1 (Homo sapiens) (UniProt Q96SB4); conditions: at 1 µM
[4] = target: Phosphatidylinositol 4,5-bisphosphate 3-kinase catalytic subunit alpha isoform (Homo sapiens) (UniProt P42336); conditions: at 0.1 µM
Chain of Phosphatidylinositol 4,5-bisphosphate 3-kinase catalytic subunit alpha isoform (Homo sapiens) (P42336 whole entry, canonical isoform): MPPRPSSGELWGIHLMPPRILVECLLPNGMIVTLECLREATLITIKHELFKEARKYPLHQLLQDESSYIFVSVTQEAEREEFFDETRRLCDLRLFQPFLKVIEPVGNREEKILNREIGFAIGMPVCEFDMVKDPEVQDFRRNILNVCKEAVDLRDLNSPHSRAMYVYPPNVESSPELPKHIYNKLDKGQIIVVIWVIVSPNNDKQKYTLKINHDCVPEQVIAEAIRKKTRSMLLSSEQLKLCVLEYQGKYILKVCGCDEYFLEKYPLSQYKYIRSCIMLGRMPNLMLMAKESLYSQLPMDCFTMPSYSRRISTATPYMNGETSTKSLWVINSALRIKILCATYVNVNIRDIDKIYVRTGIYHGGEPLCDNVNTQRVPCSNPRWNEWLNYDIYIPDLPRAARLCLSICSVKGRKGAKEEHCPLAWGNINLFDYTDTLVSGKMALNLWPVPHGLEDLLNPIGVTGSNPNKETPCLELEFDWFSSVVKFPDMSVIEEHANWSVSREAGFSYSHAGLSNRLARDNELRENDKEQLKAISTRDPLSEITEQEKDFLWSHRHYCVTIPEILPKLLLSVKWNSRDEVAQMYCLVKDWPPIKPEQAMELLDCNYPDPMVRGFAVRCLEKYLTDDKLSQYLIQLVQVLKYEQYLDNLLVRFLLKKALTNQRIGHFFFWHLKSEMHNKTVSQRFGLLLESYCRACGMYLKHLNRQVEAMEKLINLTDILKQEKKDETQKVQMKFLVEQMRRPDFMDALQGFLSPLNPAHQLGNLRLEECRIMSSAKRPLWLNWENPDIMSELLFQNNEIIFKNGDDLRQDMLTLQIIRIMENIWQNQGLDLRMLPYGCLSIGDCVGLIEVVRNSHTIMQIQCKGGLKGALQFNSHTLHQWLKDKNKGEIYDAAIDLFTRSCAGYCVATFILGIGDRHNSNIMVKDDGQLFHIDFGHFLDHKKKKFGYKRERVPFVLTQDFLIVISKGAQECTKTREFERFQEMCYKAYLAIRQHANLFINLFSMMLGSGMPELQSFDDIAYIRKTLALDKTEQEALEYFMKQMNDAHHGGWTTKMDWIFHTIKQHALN

[5] = target: Phosphatidylinositol 4,5-bisphosphate 3-kinase catalytic subunit alpha isoform (Homo sapiens) (UniProt P42336); conditions: at 1 µM
[6] = target: T2, Phosphatidylinositol 4,5-bisphosphate 3-kinase catalytic subunit delta isoform (Homo sapiens) (UniProt O00329); conditions: at 0.1 µM
T2 sequence (whole entry): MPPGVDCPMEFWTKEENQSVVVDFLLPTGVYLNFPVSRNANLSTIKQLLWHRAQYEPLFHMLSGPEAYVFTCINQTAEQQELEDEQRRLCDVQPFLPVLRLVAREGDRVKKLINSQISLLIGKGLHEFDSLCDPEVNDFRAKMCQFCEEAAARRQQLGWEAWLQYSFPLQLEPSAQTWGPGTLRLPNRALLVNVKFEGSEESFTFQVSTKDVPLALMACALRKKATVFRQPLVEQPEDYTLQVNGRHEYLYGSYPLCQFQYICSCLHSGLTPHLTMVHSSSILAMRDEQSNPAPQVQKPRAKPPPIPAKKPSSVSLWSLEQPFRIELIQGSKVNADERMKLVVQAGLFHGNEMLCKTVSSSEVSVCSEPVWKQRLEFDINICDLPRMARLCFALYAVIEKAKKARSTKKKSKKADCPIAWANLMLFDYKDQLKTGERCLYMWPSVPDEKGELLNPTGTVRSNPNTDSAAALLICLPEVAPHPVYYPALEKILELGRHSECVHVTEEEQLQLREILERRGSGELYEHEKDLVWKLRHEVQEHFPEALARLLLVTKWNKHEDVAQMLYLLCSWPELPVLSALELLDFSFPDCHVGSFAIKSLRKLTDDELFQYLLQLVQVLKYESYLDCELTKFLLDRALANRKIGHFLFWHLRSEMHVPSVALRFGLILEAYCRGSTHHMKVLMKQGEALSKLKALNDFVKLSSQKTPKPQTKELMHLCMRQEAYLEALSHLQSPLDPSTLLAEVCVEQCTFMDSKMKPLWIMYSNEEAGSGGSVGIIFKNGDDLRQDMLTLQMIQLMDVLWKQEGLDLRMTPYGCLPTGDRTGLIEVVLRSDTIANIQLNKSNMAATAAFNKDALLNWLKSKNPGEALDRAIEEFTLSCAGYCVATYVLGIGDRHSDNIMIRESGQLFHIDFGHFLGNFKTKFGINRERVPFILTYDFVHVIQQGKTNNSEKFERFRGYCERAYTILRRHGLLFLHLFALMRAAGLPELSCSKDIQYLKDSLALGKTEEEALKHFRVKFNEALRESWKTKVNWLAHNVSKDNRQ

[7] = target: T2, Phosphatidylinositol 4,5-bisphosphate 3-kinase catalytic subunit delta isoform (Homo sapiens); conditions: at 1 µM
[8] = target: Phosphatidylinositol 4-kinase beta (Homo sapiens) (UniProt Q9UBF8); conditions: at 0.1 µM
Chain of Phosphatidylinositol 4-kinase beta (Homo sapiens) (Q9UBF8 2-816 limits assumed): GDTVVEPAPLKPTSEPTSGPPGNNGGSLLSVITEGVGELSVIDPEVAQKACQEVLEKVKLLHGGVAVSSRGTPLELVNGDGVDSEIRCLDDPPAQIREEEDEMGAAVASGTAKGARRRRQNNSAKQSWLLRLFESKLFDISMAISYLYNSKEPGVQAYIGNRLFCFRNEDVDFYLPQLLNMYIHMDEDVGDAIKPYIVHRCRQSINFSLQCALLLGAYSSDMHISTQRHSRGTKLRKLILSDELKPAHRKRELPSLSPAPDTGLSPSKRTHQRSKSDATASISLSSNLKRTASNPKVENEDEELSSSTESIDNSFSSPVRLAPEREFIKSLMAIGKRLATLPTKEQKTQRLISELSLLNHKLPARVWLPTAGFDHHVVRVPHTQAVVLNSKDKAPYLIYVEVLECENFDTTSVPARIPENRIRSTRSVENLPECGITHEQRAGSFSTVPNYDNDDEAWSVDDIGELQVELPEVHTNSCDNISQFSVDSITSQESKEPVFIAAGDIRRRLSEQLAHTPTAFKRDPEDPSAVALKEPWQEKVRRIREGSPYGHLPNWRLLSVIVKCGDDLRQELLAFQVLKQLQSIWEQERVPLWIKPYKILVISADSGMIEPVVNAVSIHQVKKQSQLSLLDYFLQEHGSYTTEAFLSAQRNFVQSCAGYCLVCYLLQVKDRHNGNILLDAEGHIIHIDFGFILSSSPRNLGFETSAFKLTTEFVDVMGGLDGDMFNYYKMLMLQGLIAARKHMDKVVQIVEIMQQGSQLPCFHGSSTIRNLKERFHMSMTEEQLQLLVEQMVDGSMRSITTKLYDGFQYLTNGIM

[9] = target: Phosphatidylinositol 4-kinase beta (Homo sapiens) (UniProt Q9UBF8); conditions: at 1 µM
[10] = target: Sphingosine kinase 1 (Homo sapiens) (UniProt Q9NYA1); conditions: at 0.1 µM;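 further: mean percent inhibition of SPHK1 activity, measured within the GSK PKIS screening panel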
Chain of Sphingosine kinase 1 (Homo sapiens) (Q9NYA1 whole entry): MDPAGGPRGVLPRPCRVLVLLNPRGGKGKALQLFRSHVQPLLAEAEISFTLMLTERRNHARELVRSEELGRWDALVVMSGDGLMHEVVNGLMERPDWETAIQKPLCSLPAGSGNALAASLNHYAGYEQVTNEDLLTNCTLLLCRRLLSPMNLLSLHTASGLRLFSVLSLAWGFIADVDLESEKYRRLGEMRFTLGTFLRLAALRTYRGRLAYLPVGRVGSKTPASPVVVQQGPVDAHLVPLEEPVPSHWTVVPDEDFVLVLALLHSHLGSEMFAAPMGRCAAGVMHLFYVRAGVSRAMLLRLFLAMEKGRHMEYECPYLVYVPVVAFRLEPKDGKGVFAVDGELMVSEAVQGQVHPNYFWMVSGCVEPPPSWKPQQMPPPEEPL

| Compound | inhibition [1] | inhibition [2] | inhibition [3] | inhibition [4] | inhibition [5] | inhibition [6] | inhibition [7] | inhibition [8] | inhibition [9] | inhibition [10] |
| --- | --- | --- | --- | --- | --- | --- | --- | --- | --- | --- |
| c1ccc(-c2n[nH]cc2-c2ccnc(-c3ccc(OCCn4ccnc4)cc3)c2)nc1 | 0.72% | 0.42% | -0.94% | 0.67% | 3.3% | 1.43% | 1.91% | -2.63% | 7.03% | 2.34% |
| COc1ccc(-c2nn3ncccc3c2-c2ccnc(Nc3ccc(F)c(F)c3)n2)cc1 | 2.57% | -0.49% | 4.3% | 4.28% | 3.75% | 1.6% | 1.61% | -1.35% | -6.41% | -0.41% |
| O=C1Nc2ccccc2/C1=C1\CCc2cc(O)ccc21 | 4.17% | -1.97% | -3.93% | 3.67% | 6.82% | 2.68% | 5.45% | -5.42% | -0.12% | 1.98% |
| Nc1ncnc2occ(-c3ccc(NC(=O)Nc4cc(C(F)(F)F)ccc4F)cc3)c12 | 52% and 44.9% | 1.86% and 3.34% | 28.9% and 22% | 0.21% and -1.3% | 1.36% and 0.28% | 1.09% and -2.88% | 2.46% and -0.2% | 0.95% and 17.2% | 10.9% and 7.67% | 3.31% and 0.73% |
| CC1(C)CC(n2cnc(-c3ccc(F)cc3)c2-c2ccnc(N)n2)CC(C)(C)N1 | 2.44% | 0.72% | -1.12% | 4.34% | 4.5% | 5.71% | 6.91% | 0.64% | -1.54% | 1.98% |
| FC(F)(F)CNc1nccc(-c2cnn3ncccc23)n1 | 4.71% | -3.11% | -3.13% | 2.55% | 3.51% | 0.99% | 2.05% | 2.04% | 5.22% | -2.3% |
| N#Cc1cccc(Nc2ncc(-c3ccccc3)o2)c1 | 1.79% | -1.82% | 0.42% | 0.88% | -1.04% | -0.63% | -0.04% | -0.3% | -1.82% | 1.65% |
| Nc1nonc1-c1nc2cnccc2n1C1CC1 | 3.34% and 3.65% | -1.33% and -0.52% | -1.72% and -0.89% | 2.95% and 6.82% | 3.77% and 8% | 1.84% and 8.17% | 2.3% and 9.78% | 0.74% and 1.33% | -6.41% and 0.29% | -1.72% and 0.56% |
| Cc1ccc(-c2cc3c(NC(=O)C4CC4)ncnc3o2)cc1 | 2.7% | -2.33% | -1.12% | 1.23% | 2.63% | 2.48% | 3.33% | -4.86% | -6.67% | 3.8% |
| Cc1cc(O)cc(C)c1/C=C/c1cncc(C(N)=O)c1 | 1.72% | -2.4% | -0.6% | 0.88% | 3.67% | 0.87% | 2.16% | 0.44% | -1.46% | -0.95% |
| O=C(O[C@H]1CN[C@H](C#Cc2cc3ncnc(Nc4ccc5c(ccn5Cc5cc(F)ccc5F)c4)c3s2)C1)N1CCOCC1 | 3.26% | -2.77% | -4.63% | 3.72% | 9.95% | 2.02% | 7.62% | -3.81% | -0.39% | 3.05% |
| Cc1cc(O)cc(C)c1/C=C/c1cncc(C(=O)OC(C)(C)C)c1 | 1.7% | -1.51% | 0.59% | 5.51% | 7.91% | 5.19% | 6.21% | 1.7% | 3.49% | 2.8% |
| COC(=O)Nc1nc2cc(Oc3ccc(NC(=O)Nc4ccccc4)cc3)ccc2[nH]1 | 1.26% | -2.23% | -0.94% | 3.19% | 0% | 0.3% | 0.14% | 3.09% | 2.26% | -0.55% |
| CS(=O)(=O)CCNCc1ccc(-c2ccc3ncnc(Nc4ccc(OCc5ccccc5)cc4)c3c2)o1 | 2.57% | -2.16% | -2.56% | 2.93% | 4.79% | 0.74% | 2.65% | 0.91% | 0.45% | -0.6% |
| CCOc1ccc2c(-c3ccnc(Nc4cc(OC)cc(C(F)(F)F)c4)n3)cnn2n1 | 1.08% | -1.1% | -0.9% | -0.03% | 5.25% | -1.72% | 10.2% | 3.54% | -4.92% | -3.8% |
| Fc1ccc(Nc2nccc(-c3c(-c4ccc(C(F)(F)F)cc4)nn4ncccc34)n2)cc1F | 2.9% | -0.59% | -3.45% | 3.44% | 3.77% | 1.05% | 2.86% | -3.81% | -1.62% | 0.46% |

| Compound | inhibition [1] | inhibition [2] | inhibition [3] | inhibition [4] | inhibition [5] | inhibition [6] | inhibition [7] | inhibition [8] | inhibition [9] | inhibition [10] |
| --- | --- | --- | --- | --- | --- | --- | --- | --- | --- | --- |
| COc1ccc(Nc2ncc(-c3ccccc3)o2)cc1OC | 1.14% | -1.72% | -3.33% | -2.31% | 0.95% | 0.94% | 4.48% | 2.22% | 4.24% | -0.27% |
| CCS(=O)(=O)c1ccc(OC)c(Nc2ncc(-c3cccc(C(C)=O)c3)o2)c1 | 1.14% | -0.6% | 4.89% | 2.7% | 1.8% | 0.22% | -1.96% | 2.44% | -1.58% | 13.1% |
| Cc1nnc(-c2cccc(-c3ccc(C(=O)NCC4CC4)cc3)c2)o1 | 2.67% | -0.9% | 2.29% | 2.25% | 2.72% | -0.87% | -2.41% | -0.63% | -1.44% | -1.27% |
| Fc1cccc(COc2ccc(Nc3ncncc3C#Cc3ccccc3)cc2Cl)c1 | 2.58% | -0.38% | 3.43% | 3.88% | 2.67% | 1.53% | 1.09% | 1.02% | -1.52% | 1.58% |
| CNC(=O)c1sc(-n2cnc3cc(OC)c(OC)cc32)cc1OCc1ccccc1C(F)(F)F | 1.74% | -2.64% | -0.97% | 3.44% | 4.4% | 0.73% | 6.41% | 6.54% | 0.66% | -7.75% |
| O=C(Nc1n[nH]c2nnc(-c3cccnc3)cc12)C1CC1 | 3.03% | -1.16% | -0.28% | 0.13% | 1.26% | 1.05% | 1.67% | -1.26% | 3.04% | 1.36% |
| CS(=O)(=O)CCNCc1ccc(-c2ccc3ncnc(Nc4ccc(OCc5cccc(C(F)(F)F)c5)cc4)c3c2)o1 | 6.4% | -2% | -2.32% | 4.42% | 4.38% | 0.9% | 1.81% | 0.98% | -0.43% | 1.49% |
| NC(=O)c1ccc2c(-c3ccnc(NCCCO)n3)c(-c3ccc(F)cc3)nn2c1 | 3.04% | -2.08% | -2.11% | 2.83% | 6.09% | 2.78% | 6.2% | -2.18% | 3.6% | -2.85% |
| Nc1nccc(-c2c(-c3ccc(F)cc3)ncn2C2CCNCC2)n1 |  | 1.49% and -1% | -0.09% and 0.83% | -3.2% and 3.79% | 1.34% and 1.58% | -0.68% and 4.92% | 6.51% and 6.41% | 0.69% and 2.98% | -2.46% and -0.82% | -0.52% and 0.67% |
| N#Cc1ccc2c(-c3ccnc(NC4CC4)n3)c(-c3ccc(F)cc3)nn2c1 | 1.13% | -1.5% | -2.4% | 0.7% | 0.6% | -0.45% | -0.14% | -2.01% | -0.71% | 3.55% |
| CC(C)c1ccc(-c2cc(-c3c[nH]nc3-c3ccccn3)ccn2)cc1 | 1.41% | -1.6% | -2.44% | 0.78% | 1.76% | 0.89% | 4.14% | 1.73% | 0.67% | 1.34% |
| CCN1CCC(C(=O)Nc2n[nH]c3nnc(-c4cccc(F)c4F)cc23)CC1 | -1.22% | -1.43% | 0.92% | -1.4% | -2.49% | -3.18% | -0.47% | 0.1% | -1.04% | 0.46% |
| COc1ccc2ncn(-c3cc(O[C@H](C)c4ccccc4C(F)(F)F)c(C(N)=O)s3)c2c1 | -0.21% | -0.66% | -1.2% | 0.29% | 4.81% | 2.14% | 12.2% | -1.47% | 1.85% | -1.01% |
| CN(c1ccc(NC(=O)NCCN2CCOCC2)cc1)c1ccnc(Nc2ccc(CS(C)(=O)=O)cc2)n1 | 1.28% | 0.25% | 2.58% | 1.92% | 2.04% | -0.08% | 0.81% | 4.11% | 4.4% | 0.08% |
| COC(=O)Nc1nc2ccc(Oc3ccc(NC(=O)Nc4cc(C(F)(F)F)ccc4F)cc3)cc2s1 | 2.85% | -1.59% | -2.01% | -0.49% | 2.51% | 1.44% | 6.58% | -2.75% | -0.16% | -0.71% |

Reference: ChEMBL document CHEMBL1961873, “Compounds: GSK PKIS; Assays: Nanosyn kinase panel” (2012)
